Test results reported in PubChem BioAssay (NCATS).
Results filed as inconclusive are left out. Entries that show only a call come without a potency. The source made the active and inactive calls. Calls follow the shape of the full dose curve.

Test: qHTS assay for small molecule disruptors of the mitochondrial membrane potential - 1 hr assay (AID 651754); also: nearly all actives have a fitted effect of over 35% in size
Conditions: series mostly up to 92.2 µM
Source text: National Center for Advancing Translational Sciences [NCATS]
NIH Chemical Genomics Center [NCGC]
National Institutes of Environmental Health Sciences [NIEHS]
National Toxicology Program [NTP]
Mitochondrial membrane potential (MMP), one of the parameters for mitochondrial function, is generated by mitochondrial electron transport chain that creates an electrochemical gradient by a series of redox reactions. This gradient drives the synthesis of ATP, a crucial molecule for various cellular processes. Measuring MMP in living cells is commonly used to assess the effect of chemicals on mitochondrial function. […] The dye accumulates in the mitochondria of healthy cells as aggregates, with red fluorescence. The mitochondrial potential collapses and the dye can no longer accumulate in the mitochondria and remains in the cytoplasm in monomers, with green fluorescence.
2,000 HepG2 cells in 5 uL/well were dispensed into black, clear-bottom 1536-well plates using a Multidrop Combi (Thermo Scientific) dispenser. The assay plates were incubated overnight at 37C to allow cells to attach to the wells, followed by the transfer of 23 nL compound or DMSO vehicle by a pin tool (Kalypsys). The plates were incubated for 1 hr at 37C and 5% CO2, followed by the addition of 5 uL of 2X Mito-MPS dye (BD Biosciences) into each well using Flying Reagent Dispenser (Aurora Discovery) and then following 30 min incubation at 37C. Fluorescence intensity (490nm excitation and 535nm emission for monomers; and 540nm excitation and 590nm emissions for aggregates) was measured using an Envision plate reader.
Potency is read from the fitted curve at half-maximal effect.

SMILES	Potency
BrCC(Br)(Br)Br	inactive
N#CC(Cl)(Cl)Cl	inactive
C=C(Cl)CSC(=S)N(CC)CC	inactive
CCCCOCC1CO1 (stereo not given)	inactive
Nc1cc(Cl)cc(Cl)c1	inactive
C=CC(=O)OCCN(C)C	inactive
CC(=O)NNc1ccccc1	inactive
CCCCCCCCCCCCCl	inactive
CCOS(C)(=O)=O	inactive
Cc1cccc(N)c1C	inactive
Cc1ccc(OP(=O)(Oc2ccc(C)cc2)Oc2ccc(C)cc2)cc1	9.44 µM (active)
CC(Cl)CCl (stereo not given)	inactive
CC(C)(C)C(O)(CCc1ccc(Cl)cc1)Cn1cncn1 (stereo not given)	inactive
OCCCCO	inactive
CCCCOC(C)=O	inactive
Nc1c(Br)cc([N+](=O)[O-])cc1[N+](=O)[O-]	21.1 µM (active)
O=[N+]([O-])c1ccccc1O	inactive
CN(C)C(=O)Nc1cccc(C(F)(F)F)c1	inactive
O=[N+]([O-])c1c(Cl)c(Cl)c(Cl)c(Cl)c1Cl	inactive
O=[N+]([O-])c1ccccc1-c1ccccc1	inactive

SMILES	Potency
O=C(O)CBr	inactive
O=[N+]([O-])c1ccc(O)c([N+](=O)[O-])c1	21.1 µM (active)
C=CC(=O)OCC(CC)CCCC (stereo not given)	inactive
c1ccoc1	inactive
CN(C)N=O	inactive
Cl/C=C\Cl	inactive
CCCCC#N	inactive
ClCC(Br)CBr (stereo not given)	inactive
C=CC(=O)OCCO	inactive
CN(C)C(=O)Nc1ccc(Cl)cc1	inactive
ClCCCCl	inactive
ClC(Cl)c1ccccc1	inactive
Nc1cc(Cl)ccc1Cl	inactive
O=C(O)C(Br)CBr (stereo not given)	inactive
Nc1cccc(Cl)c1	inactive
C=COC(C)=O	inactive
CCC(Cl)[N+](=O)[O-] (stereo not given)	inactive
C=CC#N	inactive
N#CCc1ccccc1	inactive
CC(=O)[O-].CC(=O)[O-].CC(=O)[O-].[Cr+3]	inactive
